High-throughput results as filed in PubChem BioAssay.
In the library only some 10% were active in any assay of this set; here they are far more common.
JMJD2A Tudor inh: blocks the human JMJD2A Tudor domain | O75164 | AlphaScreen JMJD2A-Tudor / H3K4me3 peptide binding | Potency, µM (highest dose often 114 µM), usual class: inhibitors | 390,000 tested, 4.4% active | AID 504339; note: nearly all actives have a fitted effect of over 50% in size
HP1b binding inh: HP1-beta chromodomain-methylated histone interaction inhibition; P83916; AlphaScreen HP1-beta / biotin-H3K9me3 peptide binding; Potency, µM (series often up to 114 µM), most hits filed as inhibitors; 390,000 tested, 0.56% active; note: nearly all actives have a fitted effect of over 70% in size
Target sequence (P83916 whole entry, looked up): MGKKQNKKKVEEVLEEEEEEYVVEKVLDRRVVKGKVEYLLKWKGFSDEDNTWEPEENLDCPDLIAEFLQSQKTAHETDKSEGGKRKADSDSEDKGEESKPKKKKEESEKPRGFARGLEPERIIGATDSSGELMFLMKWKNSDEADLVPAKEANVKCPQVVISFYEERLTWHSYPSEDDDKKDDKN
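Compound inhibition of the preformed complex between 50 nM HP1-beta and 50 nM biotinylated H3K9me3 peptide was read by AlphaScreen. Buffer was PBS pH 7.4 with 0.01% Tween-20. Incubations ran 30 min at room temperature, with 10 ug/mL donor/acceptor beads.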
GLS inh: blocks human kidney-isoform glutaminase activity; O94925; GLS enzymatic activity, qHTS titration; Potency, µM (series often up to 45.5 µM), usual class: inhibitors; 410,000 tested, 0.21% active
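hKGA; 45 mM KH2PO4 pH 8.2 + 0.02% Tween-20; cpd via pin tool; 1 mM Gln soln; GluOx/HRP/Amplex Red; RT 30 min; fluor. t0 & final.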
G9a inh: G9a (human) methyltransferase inhibition; G9a H3K9 monomethylation, AlphaScreen, 2 h; Potency, µM (highest dose often 102 µM), hits mostly inhibitors; 350,000 tested, 8.8% active; note: nearly all actives have a fitted effect of over 75% in size
Target sequence (Q96KQ7 913-1193 limits assumed): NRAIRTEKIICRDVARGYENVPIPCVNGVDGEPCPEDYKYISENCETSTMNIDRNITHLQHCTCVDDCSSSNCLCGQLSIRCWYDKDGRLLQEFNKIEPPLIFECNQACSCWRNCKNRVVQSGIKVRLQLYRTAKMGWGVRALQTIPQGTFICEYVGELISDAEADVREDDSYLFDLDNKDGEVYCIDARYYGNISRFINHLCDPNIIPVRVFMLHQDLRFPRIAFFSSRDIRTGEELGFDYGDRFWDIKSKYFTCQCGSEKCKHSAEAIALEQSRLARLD
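AlphaScreen detection with an anti-monomethyl H3K9 antibody quantified product after a 2 h room-temperature reaction containing 500 nM biotinylated H3K9 peptide, 20 µM SAM and 20 nM enzyme, which had been preincubated 15 min with compound.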
BAZ2B inh: blocks human BAZ2B; Potency, µM (top dose mostly 114 µM), usual class: inhibitors; 360,000 tested, 4.4% active; AlphaScreen BAZ2B-H3K14Ac peptide displacement; note: nearly all actives have a fitted effect of over 60% in size
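In this displacement format the biotinylated H3(5-23) peptide acetylated at Lys14 serves as ligand at 50 nM, with BAZ2B at 50 nM in PBS pH 7.4 containing 0.01% Tween-20. Donor and acceptor beads are 10 ug/mL final.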
Numbers stand for hits; [ ] = remark or other dose. Calls come from the whole dose curve; as a rule, active = well fitted curve in the direction sought with a large enough effect; inconclusive = small, poorly fitted or top-dose-only effect, or another doubt; inactive = no such curve, though single readings can be large; an effect the other way counts as inactive or inconclusive.

Screening Cc1ccc(C2=NN(C(=O)CSc3nccn3C)C(c3ccco3)C2)cc1 (stereo not given) returned JMJD2A Tudor inh inconclusive, HP1b binding inh inactive, GLS inh inactive, G9a inh inconclusive and BAZ2B inh inconclusive.
Screening Cc1nn(C(C)c2nc(-c3ccccc3)no2)c(C)c1[N+](=O)[O-] (stereo not given) returned JMJD2A Tudor inh inactive, HP1b binding inh inactive, GLS inh inactive, G9a inh inactive and BAZ2B inh inconclusive.
Screening Cc1ccc(NC(=O)Nc2cccc(F)c2)nc1 returned JMJD2A Tudor inh inactive, HP1b binding inh inactive, GLS inh inactive, G9a inh inactive and BAZ2B inh inactive.
For CCOC(=O)Cc1csc(NC(=O)CSc2cc(Cl)ccc2Cl)n1 the results were JMJD2A Tudor inh inactive, HP1b binding inh inactive, GLS inh inactive, G9a inh 22.4µM and BAZ2B inh inconclusive.
Screening Cc1cc(NC2CCCCC2)nc(-c2ccccc2O)n1 returned JMJD2A Tudor inh 7.9µM, HP1b binding inh inconclusive, GLS inh inactive, G9a inh 18µM and BAZ2B inh 56µM.
CN1CCN(c2nc3cc(C(F)(F)F)ccc3n3cccc23)CC1 was read as JMJD2A Tudor inh inconclusive, HP1b binding inh inactive, GLS inh inactive and G9a inh 24µM.
CC(C)C[C@H](NC(=O)c1cc2cc(Cl)ccc2n1C)C(=O)N1CCC[C@H]1C(=O)O was read as JMJD2A Tudor inh inactive, HP1b binding inh inactive, GLS inh inactive, G9a inh inconclusive and BAZ2B inh inconclusive.
For COCCN(C(=O)COC(=O)/C=C/c1ccc(SC)cc1)c1c(N)n(Cc2ccccc2)c(=O)[nH]c1=O the results were JMJD2A Tudor inh inactive, HP1b binding inh inactive and GLS inh inactive.
Cc1cc2c3c(c1)C1(SCC(=O)N1c1ccc(F)cc1)C(=O)N3C(C)(C)CC2C (stereo not given) was read as JMJD2A Tudor inh inconclusive, HP1b binding inh inactive, GLS inh inactive, G9a inh inactive and BAZ2B inh inactive.
CCOc1cc(C(Nc2cc(C)ccn2)c2ccc3cccnc3c2O)ccc1OC (stereo not given) was read as JMJD2A Tudor inh 18µM, HP1b binding inh 14µM, GLS inh inactive, G9a inh 3.2µM and BAZ2B inh 10µM.
COC(=O)C1=C(N)Oc2cc(C)n(CC3CCCO3)c(=O)c2C1c1ccc(Cl)cc1 (stereo not given) was read as JMJD2A Tudor inh inactive, HP1b binding inh inactive, GLS inh inactive and G9a inh inactive.
COc1ccc(NC(=O)CN2C(=O)c3cccnc3Sc3ccccc32)cc1OC was read as JMJD2A Tudor inh inactive, HP1b binding inh inactive, GLS inh inactive, G9a inh inactive and BAZ2B inh inactive.
O=C(CSc1nc2ccc(Cl)cc2[nH]1)NCc1ccco1 was read as JMJD2A Tudor inh inactive, HP1b binding inh inactive, GLS inh inactive, G9a inh inactive and BAZ2B inh inconclusive.
Cc1ccc2sc(C)[n+](CCO)c2c1 was read as JMJD2A Tudor inh inactive, HP1b binding inh inactive, GLS inh inconclusive and G9a inh 28.2µM.
Cc1nn(-c2ccccc2)c(C)c1/C=N\NS(=O)(=O)c1ccc(Cl)cc1 was read as JMJD2A Tudor inh inactive, HP1b binding inh inactive, GLS inh inactive, G9a inh 3.2µM and BAZ2B inh inactive.
For CCCN(CC1CC1)C(=S)NC(=O)c1ccc(S(=O)(=O)N2CCOCC2)cc1 the results were JMJD2A Tudor inh inactive, HP1b binding inh inactive, GLS inh inactive and G9a inh 28.2µM.
O=C(c1ccco1)N1N=C(c2cccs2)CC1c1ccco1 (stereo not given) was read as JMJD2A Tudor inh inactive, HP1b binding inh inactive, GLS inh inactive and BAZ2B inh inactive.
COC(=O)c1cccc(NC(=O)C(C)(C)C)c1 was read as JMJD2A Tudor inh inactive, HP1b binding inh inactive, GLS inh inactive and BAZ2B inh inactive.
